Measured values taken from PubChem BioAssay (NCATS).
Inconclusive results are not listed. Entries that show only a call come without a potency. Activity calls are given as the source filed them. Calls follow the shape of the dose curve; as a rule, active = well fitted cell-killing curve with a large enough effect; inconclusive = small, poorly fitted or top-dose-only effect, or effect the other way; inactive = no such curve, though single readings can be large or run the other way.

test: Quantitative highthroughput screen to assess conditional lethalithy of SEM cells grown in RPMI1640 with unreated serum (RPMI+s) (AID 1963883); details: SEM B-ALL cells, CellTiter-Glo viability, 48 h; series mostly up to 45.8 µM; also: nearly all actives have a fitted effect of over 35% in size
Text: Assay Provider: Jason Cantor Ph.D.
Department of Biochemistry
University of Wisconsin-Madison, Madison, WI, USA
Chemical screening studies have identified drug sensitivities across hundreds of cancer cell lines but most putative therapeutics fail to translate. Discovery and development of drug candidates in models that more accurately reflect nutrient levels in human blood is a major challenge. Here we performed high-throughput screens in conventional versus Human Plasma-Like Medium (HPLM) to identify compounds that were "missed" when screening using the artificial culture condition. Sets of conditional anticancer compounds spanned phases of clinical development and included non-oncology drugs were assessed. […] We also traced conditional phenotypes for several chemotherapeutics to availability of HPLM-specific metabolites and confirmed others for compounds whose reported targets are encoded by nonessential genes. Our findings establish generalizable strategies for exploiting conditional lethality in HPLM to reveal therapeutic candidates and mechanisms of action in cancer cells.
Described herein are the results of each viability screens against three cell lines: NOMO1 (an acute myeloid leukemia cell line); P12-Ichikawa (a T-cell acute lymphoblastic leukemia); and SEM (a B-cell ALL). Each assay was screened using 3 different cell culture media: homemade human plasma-Like medium with 10% dialyzed fetal bovine serum (HPLM+ds); RPMI1640 with 10% untreated FBS and 5mM glucose (RPMI+s); and RPMI1640 with 10% dialyzed fetal bovine serum and 5 mM glucose (RPMI+ds).
PROTOCOL TABLE (as described by Inglese J, Shamu CE and Guy RK. 2007)
SEQUENCE No. (e.g., 1, 2, 3, etc.); […] (e.g., Cells, Incubation, Reagent, etc.); VALUE and DESCRIPTION.
1; Cells; 5 uL; white, solid bottom 1536-well Greiner assay plate.
2; Compounds; 23 nL; Kalypsis pin tool (Wako USA) equipped with a 1536-well pin head to transfer to the assay plates.
3; Incubation; 48 hours; 37C incubation.
4; Reagent; 3 uL; CellTiter Glo (Promega).
5; Incubation; 5 min, room temperature
6; Detection; Luminescence, Viewlux PerkinElmer.
NOTES (numbers refer to Sequence numbers above)
1. Briefly, 5 ul of cell reagent was dispensed using a Multidrop Combi Dispenser. The NOMO1 and SEM cells were plated at 500 cells/well and the P12-Ichikawa line at 1000 cells/well.
2. After seeding the cells, 23 nL of MIPE 4.1 library compounds (in DMSO) were added to each plate using a Kalypsys 1536 Pintool dispenser. Bortezomib at final concentration of […] and DMSO were added to each plate as positive and negative controls respectively. For each screen, MIPE 4.1 compounds were added over an eleven-point concentration range […] in 3-fold dilutions.
3. Each plate was covered with a stainless steel gasketed lid to prevent evaporation and incubated for 48 hour at 37C, 95% relative humidity, and 5% CO2.
4-5. Three microliter CellTilter-GloTM luminescent substrate mix (Promega) reagent was added to the assay plate and incubated at room temperature for 5 min.
6. The luminescence signal was measured using a ViewLux (PerkinElmer) multiplate reader with a 2 second exposure time per plate. Data for each compound were normalized as percent viability such that measurements for DMSO and the empty well controls in each plate were defined as 100% and 0%, respectively.
Potency is read from the fitted curve at half-maximal effect.

Compound | Potency
COc1ccc2c(c[n+](C)c3c4cc5c(cc4ccc23)OCO5)c1OC | 8.33 µM (active)
CC1(N2CCC(n3c([C@@H]4CCCNC4)nc4ccccc43)CC2)CCCCCCC1 | inactive
CN[C@@H]1Cc2cccc3[nH]c(=O)n(c23)C1 | inactive
CC(C)N(CCNC(=O)CN1CCCC1=O)C(C)C | inactive
COc1cc2cc(c1Cl)N(C)C(=O)C[C@H](OC(=O)C(C)C)[C@]1(C)O[C@H]1[C@H](C)[C@@H]1C[C@@](O)(NC(=O)O1)[C@H](OC)C=CC=C(C)C2 | inactive
CCN1CCN(C(=O)Cc2ccc(Nc3ncc(F)c(Nc4ccc(C(=O)Nc5ccccc5Cl)cc4)n3)cc2)CC1 | 5.9 µM (active)
CC(=Cc1csc(C)n1)[C@@H]1C[C@H]2O[C@]2(C)CCC[C@H](C)[C@@H](O)[C@@H](C)C(=O)C(C)(C)[C@@H](O)CC(=O)O1 | inactive
C[C@@H]1CC[C@@]2(OC1)O[C@H]1C[C@H]3[C@@H]4CC=C5C[C@@H](O[C@@H]6O[C@H](CO)[C@@H](O[C@@H]7O[C@@H](C)[C@H](O)[C@@H](O)[C@@H]7O)[C@H](O)[C@@H]6O[C@@H]6O[C@@H](C)[C@H](O)[C@@H](O)[C@@H]6O)CC[C@]5(C)[C@@H]4CC[C@]3(C)[C@@H]1[C@H]2C | 14.8 µM (active)
O=S(=O)(CC1CS1)c1ccc(Oc2ccccc2)cc1 (stereo not given) | 20.9 µM (active)
Cc1cc(SCc2sc(-c3ccc(C(F)(F)F)c(F)c3)nc2C)ccc1OCC(=O)O | inactive
CCCC(C)(COC(N)=O)COC(=O)NC(C)C (stereo not given) | inactive
COc1ccc2c(c1)[C@]13CCCCC1C(C2)N(C)CC3 (stereo not given in full) | inactive
COC[C@H]1OC(=O)c2coc3c2[C@@]1(C)C1=C(C3=O)C2CCC(=O)[C@@]2(C)C[C@H]1OC(C)=O (stereo not given in full) | inactive
CN(C)[C@@H]1C(=O)C(C(N)=O)=C(O)[C@@]2(O)C(=O)C3=C(O)c4c(O)cccc4[C@@](C)(O)[C@H]3[C@H](O)[C@@H]12 | inactive
C[C@@H]1CC[C@H]2[C@@H](C)C(=O)O[C@@H]3O[C@@]4(C)CC[C@H]1[C@]32OO4 | inactive
NC1CC1c1ccccc1 (stereo not given) | inactive
CN1C(=O)CCS(=O)(=O)C1c1ccc(Cl)cc1 (stereo not given) | inactive
O=c1[nH]c2ccccc2n1CCCN1CCC(n2c(=O)[nH]c3cc(Cl)ccc32)CC1 | inactive
O=C1C=CC[C@@H]2[C@H]3CCCN4CCC[C@@H](CN12)[C@@H]34 | inactive
COc1cc(C(=O)N2CC[C@@H](O)[C@@H](N)C2)cc2nc(-c3cc4ccccc4n3CC3CC3)n(C)c12 | 0.186 µM (active)

Compound | Potency
CC(C)c1cccc(C(C)C)c1O | inactive
O=C(Nc1ccncc1)C(=O)c1cn(Cc2ccc(Cl)cc2)c2ccccc12 | 0.0526 µM (active)
CC(C)(C)[C@]1(O)C[C@@H]2OC(=O)C[C@@]23C(=O)O[C@@H]2OC(=O)[C@H](O)C213 (stereo not given in full) | inactive
CCOC(=O)c1cncn1[C@H](C)c1ccccc1 | inactive
CCC1(c2ccc(N)cc2)CCC(=O)NC1=O (stereo not given) | inactive
CN(C)CCN(C)CCc1ccc(Cl)c(Cl)c1 | inactive
COC1(CS(=O)c2ccccc2)CCN(CCc2c[nH]c3ccc(F)cc23)CC1 (stereo not given) | inactive
COc1ccc(C(=O)c2c(C)n(CCN3CCOCC3)c3ccccc23)cc1 | inactive
CC(N[C@H]1C[C@H]1c1ccccc1)c1ccc2c(c1)OCCO2 (stereo not given in full) | inactive
C[C@]12CC[C@H]3[C@@H](CC[C@@]45O[C@H]4C(O)=C(C#N)C[C@]35C)[C@H]1CC[C@H]2O | 18.7 µM (active)
C=C[C@@H]1CN2CCC1C[C@@H]2[C@@H](O)c1ccnc2ccccc12 (stereo not given in full) | 16.6 µM (active)
C[C@]12Cc3cn[nH]c3C[C@@H]1CC[C@@H]1[C@H]2CC[C@@]2(C)[C@H]1CC[C@]2(C)O | inactive
CC(=Cc1csc(C)n1)[C@@H]1C[C@H]2O[C@@H]2CCC[C@H](C)[C@@H](O)[C@@H](C)C(=O)C(C)(C)[C@@H](O)CC(=O)O1 | inactive
C[C@H]([C@H](O)CCC(C)(C)O)[C@H]1CC[C@@]2(O)C3=CC(=O)[C@@H]4C[C@@H](O)[C@@H](O)C[C@]4(C)[C@@H]3CC[C@]12C | inactive
CCOC(=O)Nc1ccc(NCc2ccc(F)cc2)cc1N | inactive
COc1ccc2c(c1OC)CN1CCc3cc4c(cc3C1C2)OCO4 (stereo not given) | 0.372 µM (active)
C[C@]12CCC(=O)C(O)=C1CC[C@@H]1[C@H]3CCC(=O)[C@@]3(C)CC[C@@H]12 | inactive
O=C1CCC[C@@H]2[C@H]3CCCN4CCC[C@@H](CN12)[C@@H]34 | inactive
C[C@@H]1O[C@@H](O[C@@H]2C=C3CC[C@@H]4[C@@H](CC[C@]5(C)[C@H](c6ccc(=O)oc6)CC[C@@]45O)[C@@]3(C)CC2)[C@H](O)[C@H](O)[C@H]1O | 0.0469 µM (active)
COC(=O)[C@@H](N)CCCN=C(N)N[N+](=O)[O-] | inactive
